# Test results taken from the supplement of paper PMC9897528.
# Tested on: Scedosporium aurantiacum CBS 136046
# Experiment: growth inhibition relative to DMSO control (OD600); higher = more antifungal activity, active = 80 or more; extreme values may be limits of the assay
# Conditions: 5 µM; 72 h; 37 °C
# 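Further: conidia screened in RPMI 1640 medium under 5% CO2, growth read by spectrophotometer, medium with 0.5% DMSO serving as the untreated reference.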
row,SMILES,growth inhibition
1,Cc1cc(-c2ccccc2)c(C(=O)C(=O)Nc2ccc(N3CCN(c4ncc(F)cn4)CC3)cc2)n1C,81.8% (active)
2,O=C(O)/C=C/C=C/c1cccc(Oc2cc(Cl)cc(Cl)c2)c1,13.8% (inactive)
3,O=C1c2cccc3cccc(c23)C(=O)N1CC1CO1 (stereo not drawn),19.8% (inactive)
4,O=C(Nc1ccccc1C(=O)O)c1cccc(Oc2ccccc2)c1,0.169% (inactive)
5,C=C(C)[C@@H]1CC[C@]2(C(=O)O)CC[C@]3(C)[C@H](CC[C@@H]4[C@@]5(C)CC[C@H](O)C(C)(C)[C@@H]5CC[C@]43C)[C@@H]12,1.06% (inactive)
6,Cc1nc2ccc(Oc3ccccc3)cc2c2c1CCN2CCc1ccccc1,54.5% (inactive)
7,Fc1ccc(-n2cc(Cn3c(-c4cccc(F)c4)nc4ccccc43)nn2)cc1,17.9% (inactive)
8,CCOC(=O)/C=C/[C@H](C[C@@H]1CCNC1=O)NC(=O)[C@H](CC)n1cccc(NC(=O)c2cc(C)on2)c1=O,2% (inactive)
9,CCCCC(CC)CNC(=N)NC(=N)NCCCCCCNC(=N)NC(=N)NCC(CC)CCCC (stereo not drawn),85% (active)
10,CC(C)n1cnc2c(NCc3ccccc3)nc(NCc3ccccc3)nc21,39.6% (inactive)
11,O=c1nc(N2CCN(CC3CCCCC3)CC2)sc2c([N+](=O)[O-])cc(C(F)(F)F)cc12,28.5% (inactive)
12,CC[N+]1(C/C2=C/CCCCCC2)CCC(NC(=O)C2c3cc(Cl)ccc3Oc3ccc(Cl)cc32)CC1 (stereo not drawn),9.71% (inactive)
13,Cc1cc(CCOc2c(C)cc(-c3nnn(C)n3)cc2C)on1,3.61% (inactive)
